Data reported in ChEMBL document CHEMBL1157539, “Thousands of chemical starting points for antimalarial lead identification” (Nature, 2010).

Key:
Format in all cases: functional
Plasmodium falciparum [1] = assay: GSK_TCMDC: Inhibition of Plasmodium falciparum 3D7 in whole red blood cells, using parasite LDH activity as an index of growth. Test compounds present at 2uM
Plasmodium falciparum [2] = assay: GSK_TCMDC: Inhibition of Plasmodium falciparum Dd2 in whole red blood cells, using parasite LDH activity as an index of growth. Test compounds present at 2uM
HepG2 = assay: GSK_TCMDC: Percent inhibition of human HepG2 cell line. Test compounds present at 10uM.

Compound | Inhibition (Plasmodium falciparum [1]) [%] | Inhibition (Plasmodium falciparum [2]) [%] | Inhibition (HepG2) [%]
CC1(C)N=C(N)N=C(N)N1OCCCCON1C(N)=NC(N)=NC1(C)C | 97 | 95 | 54
Cl.c1ccc2ncc(CNCCCCCCCCNCc3cnc4ccccc4c3)cc2c1 | 88 | 4 | 8
CCOc1ccc(C(=O)N2CCOC(CCN3CCC(c4ccccc4)CC3)(c3ccc(Cl)c(Cl)c3)C2)cc1 (stereo not drawn) | 88 | 71 | 14
COc1ccc(C(=O)CCC(=O)N(Cc2ccc(-c3ccc(CNCCc4ccc(S(C)(=O)=O)cc4)cn3)cc2)C2CC3CCC2C3)cc1F.O=C(O)C(F)(F)F (stereo not drawn) | 97 | 34 | 5
Cc1ccccc1Nc1nc(Nc2ccccc2)c2ccccc2n1.Cl | 100 | 21 | 19
COCc1nc(-c2ccccc2)nc(N2CCN(C(=O)NC(C)C)CC2)c1Cc1ccccc1F | 96 | 94 | 35
CC(=O)N1N=C(c2ccc(F)cc2)Sc2c1nc(-c1ccccc1)n2C(C)=O | 99 | 67 | 0
CC[C@H](C)CNC(=O)c1ccnc(-c2ccc(CNCCCc3ccccc3)cc2)c1.O=C(O)C(F)(F)F | 100 | 84 | 17
CCCC(=O)NC(NC(=S)Nc1ccc([N+](=O)[O-])cc1)C(Cl)(Cl)Cl (stereo not drawn) | 93 | 14 | 10
CCCCSc1c(CNCCCCCCNCc2ccc3ccccc3c2SCCCC)ccc2ccccc12.CS(=O)(=O)O | 93 | 62 | 99
Cc1c(-c2cccc(NC(=O)C(C)(C)Oc3ccc(Cl)cc3)c2)nc2ncccn12 | 98 | 95 | 0
O=C(NCCCCN1CCN(c2cccc3c2CCCC3)CC1)c1ccc(NC(=O)c2ccc(Cl)cc2)cc1 | 100 | 85 | 35
CNc1ccc(CNCc2ccc(-c3ccc(-c4nc5cccc(C)c5[nH]4)cc3)cc2)cc1.O=C(O)C(F)(F)F | 100 | 92 | 35
CC(=O)c1c[nH]c2ccc(/C=C/C(=O)NC3CCC(CCN4CCc5ccc(C#N)cc5CC4)CC3)cc12.Cl (stereo not drawn) | 100 | 98 | 11
O=C(O)C(F)(F)F.O=S(=O)(NCCN1CCCC1)c1cccc(-c2ccc(CNCc3ccccc3)cc2)c1 | 95 | 41 | 54
Fc1cccc(COc2ccc(Nc3ncnc4sc(C#Cc5ncc[nH]5)cc34)cc2Cl)c1 | 100 | 95 | 55

Compound | Inhibition (Plasmodium falciparum [1]) [%] | Inhibition (Plasmodium falciparum [2]) [%] | Inhibition (HepG2) [%]
O=C(NC1CCCCN(Cc2ccccc2O)C1)c1cccc(C(F)(F)F)c1.O=C(O)C(F)(F)F (stereo not drawn) | 93 | 64 | 0
Cc1ccc(NC(=O)c2ccc(CN3CCCN(Cc4cccc(O)c4)CC3)cc2)cc1F.O=C(O)C(F)(F)F | 97 | 31 | 48
c1ccc(COc2ccc(C3CCCCC3)cc2)nc1 | 99 | 1 | 0
CS(=O)(=O)c1ccc(CNCc2ccc(-c3ccc(-c4nc5cc(C(F)(F)F)ccc5[nH]4)cc3)cc2)cc1.O=C(O)C(F)(F)F | 100 | 82 | 26
COc1cccc(-c2c(C#N)c(N)nc3c2c(C)nn3-c2ccccc2)c1O | 100 | 100 | 4
COc1cc(NC(=O)C(c2ccc(Cl)cc2)C(C)C)cc(OC)c1 (stereo not drawn) | 99 | 98 | 5
COc1ccc2nccc([C@@H](O)CN3CCC(NCc4ccc5nsnc5c4)CC3)c2c1.O=C(O)C(=O)O | 95 | 64 | 12
Cc1cc(NCCc2ccccc2)nc(NC(=N)Nc2cccc(F)c2)n1 | 91 | 0 | 0
CCn1ccc2c(N3CCCS3(=O)=O)cc(C(=O)N[C@@H](Cc3ccccc3)[C@H](O)CNC(C)(C)CCCC(C)C)cc21 | 97 | 98 | 8
COc1ccc(CNC(=O)c2cnc3c(O)cccc3c2Nc2cccc(NC(=O)c3ccc(-c4ccccc4)cc3)c2)cc1.O=C(O)C(F)(F)F | 90 | 83 | 42
Cc1nc(-c2cccc3c(NC(=O)N4CCc5cc6nccc(N7CCN(C)CC7)c6cc54)cccc23)no1.Cl | 100 | 97 | 45
COc1ccc(F)cc1-c1ccc(C(=O)N2CCCN(c3ccc(C#N)cn3)CC2)cc1 | 99 | 100 | 9
Cc1cccc2nc(-c3cccc(-c4ccc(NC(=O)COc5ccccc5C(N)=O)cc4)c3)[nH]c12 | 100 | 47 | 18
OCc1ccc(-c2cncc(Nc3cccc(Cl)c3)c2)cc1 | 95 | 100 | 4
Cc1cccc2c(/C=C/C(=O)NC3CCC(CCN4CCc5ccc(C#N)cc5CC4)CC3)c[nH]c12.Cl (stereo not drawn) | 91 | 49 | 18
